From PubChem BioAssay (NCI)
Compounds without any hit were thinned out: in the full panel of roughly 83,000, 20% have a hit.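 In brief: 96-well plates, 48 h treatment, single concentration, percent growth endpoint.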 A number with no mark means an inactive call. Calls of active or inactive are those of the source.

These compounds were tested on OVCAR-4 ovarian (assay: NCI-60 one-dose screen, 48 h (100 = growth as untreated, 0 = no growth, -100 = all killed)). Settings: 10 µM unless noted.
Protocol: Growth inhibition of the OVCAR-4 human tumor cell line is measured as a screen for anti-cancer activity. Cells are grown in 96 well plates and exposed to the test compound for 48 hours. Compounds are tested at a single concentration, which is 10^-5 M for most compounds. The reported endpoint is percent growth (GI% or GIPRCNT), where numbers from 0 - 100% represent growth inhibition, and numbers from -100% - 0 represent cell death. For example, a value of 40 represents 60% growth inhibition. A value of 0 means no net growth occurred over the course of the experiment. A value of -40 indicates 40% of cells at the beginning of the experiment died by the end of the experiment. A value of -100 means all cells are dead at the end of the experiment.
NCI-60 Human Tumor Cell Lines Screen was performed using the standard one-dose NCI protocol, which is described in more detail at https://dtp.cancer.gov/discovery_development/nci-60/default.htm.
Compounds with GIPRCNT values below 10 were considered active. Activity score was based on GIPRCNT using the following formula: […]
Score is 0 for GIPRCNT values of 100 or above, 50 for GIPRCNT values of 0, and 100 for GIPRCNT values of -100.

Structure (SMILES)	growth
COc1cc(C2CC(=O)Nc3c2cnn3C)cc(OC)c1OC (stereo not given)	113%
ClCCn1cnc2c(SCc3ccccc3Cl)ncnc21	81.7%
CC1CCCN(CCCCOc2ccc(-c3ccc(C#N)cc3)cc2)C1 (stereo not given)	93.8%
NC(=O)c1ccc[n+](Cc2ccccc2)c1	102%
Cc1ccc(C(=O)CC(=O)C(F)(F)C(F)(F)C(F)(F)F)s1	112%
CN(C)c1nc(-c2ccco2)n2nc(-c3ccc(Cl)cc3)cc2n1	-10.2% (active)
Cc1ccc([C@H]2c3[nH]c4ccccc4c3C[C@H]3C(=O)N(CCCCCCC(=O)NO)CC(=O)N23)cc1	59.2%
COc1ccc(/C=C/c2nc3ccccc3c(=O)n2-c2ccc(C#Cc3ccc(C(C)(C)C)cc3)cc2C)c(OC)c1	97.9%
Cc1cc(N)cc(C)c1-c1c(Br)cc(N)cc1Br	61.9%
CC(C)(C)OC(=O)N1CCCN(CCNc2nccc(-c3c(-c4cccc(O)c4)nc4sccn34)n2)S1(=O)=O	108%
COc1ccc2nc3cc(Cl)ccc3c(NC(=O)CSc3ccc(Cl)cc3)c2c1	-96.8% (active)
CC(C)(c1ccccc1)c1cc(O)c(C(C)(C)c2ccccc2)cc1O	30.8%
Clc1ccc(Cl)c(N=Cc2ccc3c(c2)OCO3)c1	108%
CC(=O)N1N=C(C2C(=O)N(C)C(=O)N(C)C2=O)CC1c1ccccc1C(=O)O (stereo not given)	113%
Fc1ccc(-c2nc(-c3ccc(-c4nc5ccc(F)cc5[nH]4)cc3)no2)cc1	-8.43% (active)
COc1ccc(Oc2nc(Nc3ccc(N4CCOCC4)cc3)ncc2NC(=O)Nc2cccc(OC)c2)cc1	75.8%
CC(=O)Nc1c(Br)cc2c(c1Br)Cc1cc(Br)ccc1-2	9.85% (active)
c1cn2cc(-c3ccc4ncn(C5CCCCC5)c4c3)nc(-c3ccc4c(c3)ncn4C3CCCCC3)c2n1	2.84% (active)
CCN(CC)CCNC(=O)n1cc(-c2ccncc2)c(-c2cc(Cl)cc(OC)c2)n1	70.4%
CCOC(=O)C1=C(C)NC(=S)NC1c1ccccc1 (stereo not given)	98.5%

Structure (SMILES)	growth
COc1ccc2nc3ccccc3c(NCc3ccc(C)cc3)c2c1	18.5%
Cc1ccc(Nc2cccc3ccccc23)cc1	78.9%
NS(=O)(=O)c1ccc(CCn2c(SCC(=O)N/N=C/c3cccnc3)nc3ccccc3c2=O)cc1	94.6%
COc1cc(/C=C2\CN(C(=O)OC(C)(C)C)C/C(=C\c3ccc(O)c(OC)c3)C2=O)ccc1O	97.6%
COc1ccc(N=C2CSc3nnc(-c4cc(F)c(Cl)cc4Cl)n3N2)cc1	-59.2% (active)
CCCCCCCCCCCC1=NC(C)(C)CN1CC(C)O (stereo not given)	70.2%
O=C(CCCCCCN1CC(=O)N2[C@@H](c3ccc(Cl)c(Cl)c3)c3[nH]c4ccccc4c3C[C@H]2C1=O)NO	45.6%
COc1cnc2c(c1)C(=O)c1c-2n(CCCN2CCCC2)c(=O)c2cc(Cl)ccc12	45.4%
C=C1C(=O)O[C@H]2[C@H]1CC/C(COC(=O)NCc1cccc(OC)c1)=C\CC[C@@]1(C)O[C@@H]21	49%
O=C1/C=C/[C@@H](O)[C@@H]2C[C@@H](O)C[C@H]2/C=C/CCC[C@H]([C@@H](O)CO)O1	72.8%
CCCCCCCCN=C(NCCCCCCCC)SCc1cccc2ccccc12	-91.7% (active)
CCCCCCCCCCCCNC(=O)N[C@H](C(=O)N[C@H]1/C=C/OCCNC(=O)/C=C/[C@H](C(C)C)NC1=O)C(C)C	50.8%
O=C(Nc1ccncc1)C(=O)c1cn(S(=O)(=O)c2cccc(Cl)c2F)c2ccccc12	65.4%
CN(C)c1nc(-c2cccs2)n2nc(-c3ccco3)cc2n1	74.6%
Cn1c(-c2ccccc2)cc(=O)n1-c1ccccc1	103%
C=C(C)[C@@H]1CC[C@]2(C(=O)NC(COC(=O)C(Cl)Cl)(COC(=O)C(Cl)Cl)COC(=O)C(Cl)Cl)CC[C@]3(C)[C@H](CC[C@@H]4[C@@]5(C)CC[C@H](OC(C)=O)C(C)(C)[C@@H]5CC[C@]43C)[C@@H]12	54.5%
CC1CCN(CCCCCOc2ccc3oc4ccc(Cl)cc4c(=O)c3c2)CC1	77.3%
O=C1c2cccc3cccc(c23)C(=O)N1CCCCCCCCCCN1C(=O)c2cccc3cccc(c23)C1=O	95%
ClC1=NC(Cl)C(Cl)=N/C1=N\c1ncn[nH]1 (stereo not given)	-70.3% (active)
Cc1ccccc1NC(=O)c1sc2nc3c(cc2c1N)C(=O)CCC3	67.6%
